# In the library only some 3.6% were active in any assay of this set; here they are far more common.
# Pf apPOL block – Pf-apPOL inhibitors, biochemical, fluorescence. hit rate 0.25% among 210,000. inhibition, % at 10 µM. Recombinant Pf-apPOL, molecular beacon fluorescence, 1.5 h
# mHTT-CaM PPI inh – mutant huntingtin-calmodulin interaction inhibitors – biochemical, AlphaScreen, primary screen | AlphaScreen His-mHTT/GST-CaM binding, luminescence | inhibition, % at 15 µM | hit rate 3.6% among 190,000;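 further: 0% = both proteins with DMSO and 100% = one protein alone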
# Starred values were filed as active, the others as inactive; / = no result given; ! = not confirmed by another sample. No stated cut-off is given here; in the data, active means inhibition above about 50%; inactive means the rest.
SMILES,Pf apPOL block,mHTT-CaM PPI inh
CCCCCC1COC(c2ccc(-c3ccc(C)c(N)c3)o2)OC1 (centres undefined),-6.8,16.0
CC1(C(=O)NCc2ccccc2)CCCN(C(=O)CSc2ccccc2)C1 (centres undefined),-1.5,3.1
CCCc1cc(C(=O)N2CCCC2c2c(C)noc2CC)no1 (centres undefined),4.1,-4.7
CC(C)(C)OC(=O)NC1CCCC(O)C1 (centres undefined),3.0,-5.2
O=C1c2cccc(Cl)c2C(=O)c2cccc(Cl)c21,-3.9,3.0
Cc1onc(-c2c(Cl)cccc2Cl)c1C(=O)Nc1nc2ccc([N+](=O)[O-])cc2s1,-22.4,84.9*
CCOc1ccc(S(=O)(=O)NCCC2CCN(C(=O)c3ccc(C)cc3)CC2)cc1,-3.3,61.6*
CCOc1ccccc1C(=O)N1CCC(c2nc(CNC(C)=O)cs2)CC1,-2.4,3.3
CCCNC(=O)c1c2c(nc3ccccc13)CCCC2,1.7,-2.6
Cc1ccccc1-n1nc2c(c1NC(=O)c1cccc(C(F)(F)F)c1)CSC2,-8.7,100.0*
COc1cccc(CNc2ccc3c(c2)ncn3C2CCCCC2)c1OC,0.0,41.0
COc1cccc(C2C=C(c3ccc(Br)cc3)Nc3ncnn32)c1OC (centres undefined),4.3,66.0*
CCCC(=O)NC(c1ccc(C)cc1)c1cc(Cl)c2cccnc2c1O (centres undefined),-1.1,29.0
O=C(c1ccc(C#CC2(O)CCCCC2)cc1)N1CCN(c2ccc(F)cc2)CC1,-14.1,52.4*
CC1(C)CC(=O)C2=C(C1)NC1=C(C(=O)c3ccccc31)C2c1cc(Br)ccc1O (centres undefined),2.4,56.0*
COc1ccc(NC(=O)C2CCN(c3nccnc3Oc3cccc(C)c3)CC2)cc1F,-3.6,-1.8
Cc1[nH]nc2c1C(c1ccc(C(=O)O)cc1)CC(=O)N2 (centres undefined),1.3,-2.6
Cc1ccc(C(=O)N2CCN(C(=O)c3ccccc3)C2c2ccc(N(C)C)cc2)cc1 (centres undefined),6.3,40.0
CCN(CC)CCC(c1ccc(OC)cc1)c1c(OC)cc(OC)c2c(C)cc(=O)oc12 (centres undefined),-7.2,14.4
COc1cccc(CNC(=O)C2CCN(c3cncnc3N3CCCCC3)CC2)c1OC,1.1,13.8
O=C(Cc1ccccc1)Nc1ccccc1NC(=O)Cc1ccccc1,-7.2,1.7
Cc1ccc(NC(=O)C2CCc3nc(N4CCN(C(=O)C5CCC5)CC4)sc3C2)cc1 (centres undefined),-1.5,6.9
COc1ccc(Cl)cc1N(CC(=O)N1CCN(Cc2ccccc2)CC1)S(C)(=O)=O,-0.7,20.5
CC(C)Sc1ccc(C(F)(F)F)cc1[N+](=O)[O-],-31.0,/
O=[N+]([O-])c1cc2c(cc1CNc1ccc3c(c1)CCC3)OCO2,-6.9,80.9*
SMILES,Pf apPOL block,mHTT-CaM PPI inh
Cc1ccc(C(=O)Nc2c3c(nn2-c2ccccc2C)CSC3)cc1C,-4.4,62.0*
CC1C(c2ccc3ccccc3n2)=CNc2ccccc21 (centres undefined),-0.6,91.0*
CCCCNC(=O)[C@@H]1CC=C[C@@H]2CCN(Cc3ccc(Cl)c(Cl)c3)C(=O)[C@@H]21,-14.9,24.8
CCN(CC)CCN1C(=O)C(=O)C(=C(O)c2ccc(OC)cc2)C1c1ccncc1 (centres undefined),-3.5,0.4
O=C(NCc1ccccc1F)c1cccc(C2CCCN(C(=O)Nc3ccccc3)C2)c1 (centres undefined),0.9,4.7
CCOC(=O)N1CCN(C(c2cccs2)c2c(O)cc(C)n(CC)c2=O)CC1 (centres undefined),2.4,-13.4
Cc1cccc2oc(-c3cc(N=Cc4cc([N+](=O)[O-])cc([N+](=O)[O-])c4O)ccc3O)nc12,1.4,28.0
COc1ccccc1C1CC(c2c(-c3ccccc3)c3cc(Br)ccc3[nH]c2=O)=NO1 (centres undefined),4.5,15.0
CSc1ccccc1NC(=O)C(c1ccccc1)n1cccc1 (centres undefined),15.3,60.1*
CC(C)CNC(=O)C1CCCN(c2cnn(C)c(=O)c2)C1 (centres undefined),1.7,-0.5
O=C(O)c1ccc(C2Nc3ccc(F)cc3C3C=CCC32)cc1 (centres undefined),-7.6,79.0*
O=C(O)c1ccn(Cn2cnc([N+](=O)[O-])n2)n1,/,-2.5
Cc1cccc(NC(=O)c2sc3nc(-c4ccccc4)cn3c2C)n1,-0.7,50.0*
O=C(NCCCN1CCCc2ccccc21)C1CCCN(c2cn[nH]c(=O)c2)C1 (centres undefined),2.2,35.2
O=C(Nc1ccc(NC(=O)c2ccc(Br)o2)cc1)c1ccccc1,-3.0,3.5
Oc1ccc(Nc2nc(-c3cccnc3)cs2)cc1,1.1,58.0*
CCC(=O)Nc1cccc(NC(=O)c2ccc(-c3ccccc3)cc2)c1,-4.4,2.6
C=CCOc1ccc(C(=O)n2cc(Br)cn2)cc1,-3.2,-4.7
CN(CC(=O)N1N=C(c2ccc(F)cc2)CC1c1ccc(F)cc1)C(=O)C1CCC1 (centres undefined),-4.7,42.9
Nc1ccc(Nc2ccc([N+](=O)[O-])cc2S(=O)(=O)O)cc1,-3.2,51.5*
O=C(NCCc1ccco1)C1CCN(Cc2cc3ccccc3n2Cc2ccccc2)CC1,1.3,57.5*
N#Cc1cccc(CN2CCCC(c3nncn3-c3ccccc3)C2)c1 (centres undefined),-2.5,1.7
O=C(NC1CCCC1)c1cccc2c1CCN2C(=O)c1ccc(F)cc1,-2.1,-4.2
O=C(CN(c1cccc(C(F)(F)F)c1)S(=O)(=O)c1ccccc1)Nc1ccc(Cl)cc1,-0.4,88.0*
CCCCOc1ccc(C2=N/C(=C\c3ccccc3OC)C(=O)O2)cc1,-0.5,0.0
SMILES,Pf apPOL block,mHTT-CaM PPI inh
O=C(NC1CCCC1)c1nn2c(C(F)(F)F)cc(-c3ccco3)nc2c1Br,2.9,0.0
O=C(Nc1ccc(N2CCCC2)cc1)c1ccc(Br)o1,2.3,61.7*
CCN1CCc2c(sc(NC(=O)Nc3ccc(Cl)c(Cl)c3)c2C(N)=O)C1,-0.4,84.6*
COc1ccc(C)cc1NCc1ccccc1C,8.7,81.0*
CCOC(=O)N1CCC2(CC1)N=C(c1ccc3c(c1)OCO3)CC(c1ccccc1O)N2 (centres undefined),5.9,21.0
CN1C(=O)C2CCCCN2c2ccc(C(=O)N3CCc4ccccc4C3)cc21 (centres undefined),-2.3,40.3
C=CSc1sc(Cl)c(N(C)Cc2ccccc2)c1[N+](=O)[O-],-76.3,64.0*
O=c1nc(/C=C/c2ccc(-c3ccccc3[N+](=O)[O-])o2)cc(C(F)(F)F)[nH]1,1.1,90.0*
CNc1ccc(OC)c2c1C(=O)c1ccccc1C2=O,-81.9,82.0*
Cc1cccc(N2CCN(C(=O)C3CCc4sc(C(=O)N(C)C)cc4C3)CC2)c1 (centres undefined),-1.3,11.6
N#CCC(=O)c1ccc([N+](=O)[O-])cc1,5.5,98.5*
NC(N)=Nc1nc(-c2cc(Cl)sc2Cl)cs1,11.6,/
CCN(CC)Cc1c(O)ccc2c1OC(=Cc1ccccc1C)C2=O,-0.1,9.6
Cc1ccc2[nH]c3c(c2c1)CCCC3=O,-6.0,2.2
COCCC1CCN(C(=O)C(C)c2ccccc2)CC1 (centres undefined),1.0,1.0
CCOc1ccc2c(=O)c(-c3ccc(OC)cc3)coc2c1,-8.7,-2.8
O=C(c1ccccc1Cl)N1CCc2c(nc3cc(-c4ccccc4)[nH]n3c2=O)C1,-1.5,46.0
NC(=S)Cc1ccc([N+](=O)[O-])cc1,5.7,/
COc1cc(/C=c2\sc3nc4ccccc4n3c2=O)cc(I)c1OC,0.2,2.0
CN(C)c1ccc(NC(=O)c2ccncc2)cc1,1.0,70.4*
Cc1cccc(NC(=O)C(=O)NCCO)c1,4.0,3.1
O=C1c2ccccc2NC(c2ccc(Cl)cc2)N1Cc1ccccc1 (centres undefined),16.5,-22.0
N#Cc1c2c(c(NCCCN3CCOCC3)n3c1nc1ccccc13)CCC2,67.1*,6.0
